# From ChEMBL document CHEMBL3988442, “University of Dundee, Small-Polar-MMV Screening Library” (2021)
# The campaign covered roughly 48,000 compounds. About 13,000 (27%) showed an effect of 50% or more. The list shows a part of the results.
# Tested on: Wolbachia pipientis
# Assay: Anti-Wolbachia Cell-Based Screen
# Format: functional
# Set-up: scale not given: in the data most compounds retested in dose-response had high values
# Settings: 5 µM
row,SMILES,Percent Effect [%]
1,COCC1CN(C(=O)c2cccn2C)Cc2c1cnn2CC1CC1.O=C(O)C(F)(F)F (configuration not stated),4.422
2,O=C(c1coc(COc2ccccc2F)n1)N1CCC[C@H]1CO,111.3
3,CC(=O)N(Cc1noc(C)n1)C1CCN(Cc2ccc(C#N)cc2)C1 (configuration not stated),102.5
4,Cc1ccc(O)c(CN(Cc2ccccc2)Cc2nccs2)n1,11.33
5,Cc1nc(CCC(N)=O)cc(C2CCNCC2)n1,77.84
6,CC(C)N1CCC(CC(=O)NC(C(=O)O)c2cccc(F)c2)CC1 (configuration not stated),-7.789
7,CSC1(CNC(=O)c2ccn(-c3ccccc3F)n2)CCOCC1,-3.806
8,O=C(N1CCCC1)N1CCC2(CC1)COCCN(Cc1cccnc1)C2.O=C(O)C(F)(F)F.O=C(O)C(F)(F)F,-4.319
9,Cc1nc(CN(C)Cc2nc(-c3ccncc3)no2)co1,-11.37
10,CC(C)Nc1nc2c(cc1C(=O)N(C)C)CCNCC2.O=C(O)C(F)(F)F.O=C(O)C(F)(F)F,-6.085
11,Cc1cc(C)n(C2CN(C(=O)CN3C(=O)CSc4ccccc43)C2)n1,2.557
12,Cc1ccc(C(=O)N(C)Cc2nccn2CC(F)(F)F)cn1,108.9
13,COc1ccc(C)cc1CSCCn1nc2ccccn2c1=O,4.389
14,O=C(CCc1ccsc1)NCc1ccnc(OC2CCOCC2)c1,-13.16
15,C=C(C)CN(CC)C(=O)CN1CCCC1C(=O)N(C)C (configuration not stated),1.656
16,Cc1noc(C(C)C)c1C(=O)NCc1cccc(N(C)C)c1,-0.3759
17,Cn1cc(CN2CCCn3cnc(COCC4CC4)c3C2)cn1,-7.099
18,COCCN(C)CCN1CC2(CCN(C3CCCOC3)CC2)OC1=O (configuration not stated),-0.4921
19,COc1ccc(OC)c(CN(C(=O)c2ccc(C)[nH]c2=O)C2CC2)c1,-3.072
20,CN(C)C[C@@H]1CN(C(=O)c2cc(S(N)(=O)=O)ccc2F)C[C@@H]1CO,8.109
21,CS(=O)(=O)NCCC(=O)N1CCN(S(=O)(=O)c2ccc(Br)cc2)CC1,3.27
22,Cc1cnn(CC2CCCN2Cc2nnc(-c3ccccc3)o2)c1 (configuration not stated),97.7
23,N[C@H]1CC[C@@H](NC(=O)c2ccc3nc(-c4ccc(F)cc4)cn3c2)CC1,-22.5
24,NC(=O)c1ccc(CN2CCCC(O)C2)cc1 (configuration not stated),1.38

row,SMILES,Percent Effect [%]
1,Cc1ccc(NCc2ncc(C(C)(C)C)o2)c(Cl)c1,-11.33
2,COCC1CN(Cc2ccoc2)Cc2cn(CC3CCCC3)nc21 (configuration not stated),-3.642
3,O=C(Cc1cnn(-c2ccccc2)n1)NC(C1CC1)C1CC1,-0.6445
4,CC(C)CN1C[C@@H]2CN(C(=O)c3cccn3C)C[C@@H]2C1=O,-8.322
5,CN(C(=O)c1cc(Cl)c[nH]1)C1CCN(c2ccccn2)CC1,-4.084
6,O=CO.c1cc2nccc(CC3CCCN(C4CCOCC4)CC3)c2cn1 (configuration not stated),113.5
7,CCSCCn1c(=O)n(Cc2ccc(F)cc2)c2ncc(C(=O)O)cc21,-21.36
8,CC(C)CCC(C)NC(=O)c1ccc(OCC(N)=O)cc1 (configuration not stated),-5.752
9,CC(Oc1ccc(F)cc1F)C(=O)N1CCC2(CC1)CC(=O)N(C)C2 (configuration not stated),-15.1
10,CN(Cc1ccnc2ccccc12)C1CCS(=O)(=O)C1.O=C(O)CC(O)(CC(=O)O)C(=O)O (configuration not stated),102.4
11,Cc1noc(C)c1CNc1cc(N2CCCC2CO)ncn1 (configuration not stated),-3.514
12,N#Cc1cc(F)c(NCCc2ccc(S(N)(=O)=O)cc2)c(F)c1,2.812
13,Cc1c[nH]c(C(=O)N2CCn3nc(C(=O)NC4CC4)cc3C2)n1,-2.025
14,COc1cccc(CN2CC(O)CN(C(=O)C(C)(C)C)CC2=O)c1OC (configuration not stated),116.9
15,CC(=O)Nc1nc(C(=O)Nc2ccc(F)cc2)cs1,-0.1776
16,CNC(=O)CN(C)c1cncc(OCc2ccccc2)n1,-7.002
17,Cc1nc(CN2CCCC(NCc3ccsc3)C2)no1 (configuration not stated),1.864
18,O=C(O)C(F)(F)F.O=C(c1cscn1)N1CC[C@@H]2[C@@H]1CCN2CC1CCOC1 (some centres not stated),116.3
19,Cc1noc(-c2ccc(N(C)Cc3ccncc3C)nc2)n1,-8.712
20,NC(=O)c1ccc(N2CCN(Cc3cccc4nsnc34)CC2)nc1,-18.45
21,NC(=O)C1CCN(CCc2ccc(NC(=O)C3CCC3)cc2)CC1,-0.7709
22,CC(=O)N1CCCN(C(=O)c2oc(Br)cc2C)CC1,-21.77
23,CS(=O)(=O)CCNC(=O)NCCc1cc2ccccc2o1,-10.03
24,CCn1cc(CNc2ccc(Br)c(OC)c2)cn1,3.911

row,SMILES,Percent Effect [%]
1,CC(O)CN1CCN(C(=O)c2cc3ccccc3n2C)CC1 (configuration not stated),80.19
2,COCCN(Cc1ccoc1)C(=O)c1c(F)cccc1F,126.9
3,CN1[C@H](Cn2cncn2)C[C@@H]2CN(C3CCOCC3)CC[C@@H]21.O=C(O)C(F)(F)F.O=C(O)C(F)(F)F,8.742
4,Cc1c(-c2ccccc2)ncn1CC(c1cccnc1)N1CCOCC1 (configuration not stated),2.3
5,NC(=O)Cn1ccc(NC(=O)C2(c3cccc(Cl)c3)CC2)n1,-4.273
6,COc1ccccc1N1CCN(C(=O)CCn2ccnc2C)CC1(C)C,3.273
7,c1cc(C[C@H]2[C@H](N3CCOCC3)CCN2Cc2ccoc2)ccn1,0.9808
8,Cc1nccn1CCCC(=O)N1CCC2(CCC(=O)N(C(C)C)C2)CC1,98.73
9,Cn1cccc1C(=O)N1C[C@H]2CN(CC3CC3)C(=O)[C@H]2C1,-15.38
10,CC(O)CN1CCN(C(=O)c2cccc3[nH]ncc23)CC1 (configuration not stated),5.765
11,CCCc1nc(C)cc(NCc2ccc(S(N)(=O)=O)cc2)n1,98.3
12,CC(=O)N1CCC2(CC1)C(=O)N(c1cccnc1)c1ccc(F)cc12,-4.26
13,Cc1ccsc1C(=O)N1Cc2ccccc2C2(CCN(C)CC2)C1,0.4591
14,CCCOC1CCCN(C(=O)c2ccnc(N3CCN(C)CC3)c2)C1 (configuration not stated),-2.412
15,COc1ccc(C(C)NCCc2ccc(NC(C)=O)cc2)cc1F (configuration not stated),98.08
16,O=C(N1CCC(Oc2ccncc2)CC1)C1(c2ccc(F)cc2)CC1,4.458
17,CCNC(=O)[C@@H]1C[C@@H](NC(=O)c2cccn2C)CN1CCCSC,111.5
18,Cc1cnc(CCNC(=O)NCCc2ccc(O)cc2)s1,116.1
19,CC(C)NC(=O)[C@@H]1C[C@@H](N)CN1C(=O)c1cc2c([nH]c1=O)CCCC2,7.662
20,Cc1n[nH]cc1CNC(C(=O)N1CCOCC1)c1ccccc1 (configuration not stated),6.045
21,CSc1nc2cc(C)n(CC(=O)N3CCCC3)c2c(=O)n1CC(C)C,4.703
22,C[C@@H]1CN(Cc2cc(C3CCCCC3)no2)CC[C@@]1(O)C1CC1,9.24
23,O=C(c1c[nH]c(=O)[nH]1)N1CCCC2(CCC(=O)N(C3CCCC3)C2)C1 (configuration not stated),5.666
24,COc1ccc(Oc2ncccc2NC(=O)N2CC[C@H](O)C2)cc1,8.282
